Consider 63 molecules from PubChem BioAssay AID720488 (Milwaukee Institute for Drug Discovery, 2013).

Among all 16,000 compounds or so, about 960 (6%) were called active. The sample holds actives, similar compounds and a random draw of the others, so the mix is not that of the screen. Values without a mark were called inactive.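 Rule for the calls: active = compound fluorescence over control fluorescence at most 0.8, a quencher, or at least a set upper limit, an enhancer; inactive = ratio between 0.8 and the set upper limit.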

The test is described as follows: Cy5 fluorescence quenchers or enhancers, artefact control for HCV NS3 helicase inhibitor project, biochemical, ChemBridge library, Cy5 readout (AID 720488). The following applies: Cy5-dT15 DNA with NS3h, at 100 µM, actives lie on both sides, signal over control mean, under 1 quenches.
On to `COc1ccc2occ(C(=O)c3ccc(N=C(C)N(C)C)cc3)c2c1`, for which the fluorescence interference ratio was 1.07. The result for `CCOC(=O)c1ccc(NC(=O)CN(c2cccc([N+](=O)[O-])c2)S(=O)(=O)c2ccccc2)cc1` reads 0.663 (active); that for `O=C(Nc1ccc(Cl)cc1C(O)c1ccccc1)c1cnn2c1NC(c1ccccc1)CC2C(F)(F)F` (stereo not drawn), 0.956; that for `O=C1NC(=O)C(=Cc2cc([N+](=O)[O-])cc(Br)c2O)C(=O)N1`, 0.895. Turning to `O=C(O)CC1S/C(=N\N=C/c2ccccc2O)N(c2ccc(O)cc2)C1=O` (stereo not drawn), the fluorescence interference ratio is 1.05. The result for `COc1ccc(C(=O)COc2cc3c(C(=O)OC(C)C)c(C)oc3cc2Br)cc1` reads 1. Under `CCN(CC)c1ccc(NC(=O)/C(=C\c2ccccc2)NC(C)=O)cc1` stands 1.28 (active); under `CCC(=O)Nc1ccccc1C(=O)N1CCN(Cc2ccccc2)CC1`, 0.994; under `COc1ccc(N2C(=O)C=CC2=O)c([N+](=O)[O-])c1`, 0.622 (active). Under `COc1ccc(Br)cc1C(=O)Nc1cccc(-c2nc3ccccc3[nH]2)c1` stands 0.978. Take `COc1cc(/C=C2/C(=O)NC(=O)N(c3ccc(C)cc3)C2=O)ccc1OCCOc1ccc([N+](=O)[O-])cc1`: the fluorescence interference ratio was 0.823.

Regarding `CCN(CC)c1ccc(/C=C2\C(=O)NC(=O)N(C)C2=O)cc1`, the fluorescence interference ratio is 1.29 (active).

With `CSc1ccc(C=Nc2ccc(C#N)cc2)cc1`, the fluorescence interference ratio is 1.07.

Turning to `NS(=O)(=O)c1ccc(CNC(=O)c2ccc(Cl)cc2[N+](=O)[O-])cc1`, the fluorescence interference ratio is 0.985. The result for `O=C(CSc1nc2ccccc2o1)Nc1ccc2c(c1)OCO2` reads 0.937; that for `COc1cc(CN2CCN(Cc3cccc(F)c3)CC2)cc(OC)c1OC`, 1.09; that for `CCc1ccccc1NC(=O)/C(=C/c1ccccc1)c1ccccc1`, 0.606 (active). With `CCOc1ccc(C(=O)Nc2cc3nn(-c4ccc(C)cc4)nc3cc2C)cc1[N+](=O)[O-]`, the fluorescence interference ratio was 1.04. Under `CCN1C(=O)/C(=C\c2ccc(OCc3ccccc3Cl)cc2)SC1=S` stands 0.997. For `C/C(=N/NS(=O)(=O)c1ccccc1)c1cccc(Br)c1`, the fluorescence interference ratio is 1.04.

With `CN(C)/C=C(/Cl)C=C1C(=O)c2ccccc2C1=O`, the fluorescence interference ratio is 0.757 (active).

In the case of `O=C1C2C3C=CC(C3)C2C(=O)N1/N=C\c1cccc(I)c1` (stereo not drawn), the fluorescence interference ratio was 0.959.

Regarding `COc1ccc(Br)cc1/C=C1/SC(=S)N(c2cccc(C(F)(F)F)c2)C1=O`, the fluorescence interference ratio is 0.773 (active). The result for `C=CCc1ccccc1OCCn1cc(/C=C2/SC(=S)N(CC)C2=O)c2ccccc21` reads 1.05; that for `CCCOc1ccc(C(=O)Nc2ccc(-c3nc4ccccc4o3)c(O)c2)cc1`, 1.03; that for `O=[N+]([O-])c1ccc(-c2ccc(I)cc2)cc1`, 0.706 (active). Under `O=[N+]([O-])c1cccc(S(=O)(=O)NCc2ccccn2)c1` stands 1.05; under `COc1ccc2[nH]cc(CCNC=O)c2c1`, 1.01; under `Cc1cccc(NC(=O)/C=C/c2ccc(F)cc2)c1`, 0.934. As for `COc1ccc(CCNc2cc(N3CCOCC3)ccc2[N+](=O)[O-])cc1OC`, the fluorescence interference ratio is 0.856.

For the molecule `O=C(Nc1c(F)cc(F)cc1Br)c1cc2n(n1)C(C(F)(F)F)CC(c1ccc(Cl)cc1)N2` (stereo not drawn), the fluorescence interference ratio was 1.04. The result for `Cc1cccc(NS(=O)(=O)c2ccc([N+](=O)[O-])cc2)n1` reads 0.931; that for `COc1ccc(S(=O)(=O)Nc2cc(Br)c(O)c(Br)c2)cc1`, 0.972; that for `COc1ccccc1NC(=O)c1cc(Nc2ccccc2)nc2ccccc12`, 1.05. On to `Cc1cccc(OCC(=O)Nc2ccc(Cl)c(C(F)(F)F)c2)c1`, for which the fluorescence interference ratio was 1.07. In the case of `O=C(CCN1C(=O)/C(=C/c2cccs2)SC1=S)NC12CC3CC(CC(C3)C1)C2`, the fluorescence interference ratio was 0.998. Under `CCOc1ccc(C(=O)Nc2ccc(Cl)c(-c3nc4ncccc4o3)c2)cc1Cl` stands 1.17; under `Cc1cc(C(N)=O)c(-c2ccccc2)o1`, 1.04; under `S=C1NC(c2ccccc2)=NCN1c1ccc(Br)cc1`, 0.684 (active). The result for `CCOC(=O)NCc1ccc(N(C)C)cc1` reads 0.963; that for `CCOC(=O)c1ccc(NC(=O)c2cc(OCC)cc(OCC)c2)cc1`, 1.01. With `CCOC(=O)c1ccccc1NC(=O)/C(=C/c1cccc([N+](=O)[O-])c1)NC(=O)c1ccccc1`, the fluorescence interference ratio was 1.01. Under `O=C(Nc1ccc(Oc2ccccc2)cc1)c1ccco1` stands 0.978; under `O=C(Nc1ccc([N+](=O)[O-])cc1)C1CC(=O)N(c2ccc(Cl)cc2)C1` (stereo not drawn), 0.885.

`CCC(=O)CC(O)(c1ccccc1)C(F)(F)F` (stereo not drawn): the fluorescence interference ratio was 0.957. As to `CCOC(=O)c1ccc(NC2C=CS(=O)(=O)C2)cc1` (stereo not drawn), the fluorescence interference ratio was 0.986. Under `COc1ccc(Cl)cc1C(=O)N1CCN(c2cccc(Cl)c2)CC1` stands 0.934. Under `CCOc1ccccc1NC(=O)Cc1ccccc1` stands 1.03; under `CS(=O)(=O)N1CCN(C(=O)Cc2ccccc2)CC1`, 0.765 (active); under `CC1=C(C(=O)OC(C)C)C(c2ccc(Cl)c(Cl)c2)N2C(=O)CCSC2=N1` (stereo not drawn), 0.92. As to `C=C(C)Cn1c(-c2ccc([N+](=O)[O-])cc2)n[nH]c1=S`, the fluorescence interference ratio is 1.03. Regarding `COc1ccc(C(=O)/C=C/Nc2ccc(S(=O)(=O)N=C(N)N)cc2)cc1OC`, the fluorescence interference ratio is 0.963. The result for `Cc1nn(-c2ccc(I)cc2)c(C)c1-c1cccc([N+](=O)[O-])c1` reads 0.947. Under `O=[N+]([O-])c1ccc(N2CCN(CCO)CC2)cc1NC(c1ccccc1)c1ccccc1` stands 0.793 (active). Consider `Cc1cc(C)c(C(O)=Cc2nc3ccccc3[nH]c2=O)c(C)c1`, for which the fluorescence interference ratio is 1.05.

`CC(C)(C)c1ccccc1OCC(O)CN1CCCC1` (stereo not drawn): the fluorescence interference ratio is 1.05.

In the case of `N#Cc1c(N)nc2sc(C(=O)Nc3ccccc3)c(N)c2c1-c1ccco1`, the fluorescence interference ratio is 1.21 (active). As to `Cc1cccc(C(=O)Nc2cccc(NC(=O)COc3ccccc3Cl)c2)c1`, the fluorescence interference ratio was 0.946. Under `O=C1OC(c2ccc(F)cc2)=N/C1=C\c1ccc2c(c1)OCO2` stands 1.09; under `CC(C)CC(=O)Nc1cc(C(=O)O)cc(C(=O)O)c1`, 1.05.

As for `CCOC(=O)c1sc(NC(=O)c2ccc(OC)cc2)c(C(=O)OCC)c1C`, the fluorescence interference ratio was 1.02. For `O=S(=O)(c1ccc(Br)c2ccccc12)N1CCOCC1`, the fluorescence interference ratio was 0.956. Under `COc1cc(C=C2C(=O)NC(=O)NC2=O)ccc1OCCOc1ccc([N+](=O)[O-])cc1` stands 0.699 (active).
